Reference: PubChem BioAssay (NCI)
The panel holds about 83,000 compounds, 20% with a hit somewhere; the sample as a whole holds those more often.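 Activity criterion: percent growth below 10, measured after cells in 96-well plates were exposed to a single compound concentration for 48 hours.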 The source made the active and inactive calls.

Tested on: 786-0 renal
Test: NCI-60 one-dose screen, 48 h (100 = growth as untreated, 0 = no growth, -100 = all killed)
Details: 10 µM unless noted

Structure (SMILES)	growth
CC/C(=C(/c1ccc(Cl)cc1)c1ccc(OCCN(C)C)cc1)c1ccc(Cl)cc1	66.3% (inactive)
Cn1cc(-c2nonc2-c2cn(C)c3ccccc23)c2ccccc21	28.1% (inactive)
COC12C=C/C(=C(/C(=O)OCc3ccncc3)C(=O)CCCCCCCCC3(OC)C=C/C(=C(/C(=O)OCc4ccncc4)C(=O)CCCCCCCC1)O3)O2	-50.9% (active)
COc1cc2ncnc(Nc3ccc(F)c(Cl)c3)c2cc1OCC(=O)N1CCN(c2ccccc2)CC1	85.6% (inactive)
COc1ccc(/C=C(\C#N)n2nnc3cc(Cl)ccc32)cc1	-16.7% (active)
COc1ccc(C(=O)/C=C/c2c(C(F)(F)F)nc3ccccn23)cc1OC	10.3% (inactive)
CCN(C)S(=O)(=O)Nc1cccc(Nc2ncnc3cc(NC(=O)CCl)ccc23)c1Cl	-82.8% (active)
Cc1c2cnccc2c(C)c2c1c1cc(C#N)ccc1n2C	-16.1% (active)
CN(C)CC(C)(C)C(=O)/C=C/c1ccccc1	-46.6% [25 µM] (active)
O=CN1N=C(c2cccc(Nc3ccnc4cc(Cl)ccc34)c2)CC1c1ccccc1 (stereo not given)	18.9% (inactive)
O=C(Nc1ccc(Oc2cccc(Cl)c2)c(Cl)c1)c1cnccn1	44.6% (inactive)
O=c1[nH]c(Cc2nc3ccccc3s2)nc2cc(Br)ccc12	68% (inactive)
C#CCNC(=O)[C@H](CC)[C@H]1CC[C@H](C)[C@H]([C@@H](C)[C@H](O)[C@H](C)C(=O)[C@H](CC)C2O[C@]3(C=CC(=O)[C@]4(CC[C@@](C)([C@H]5CC[C@](O)(CC)[C@H](C)O5)O4)O3)[C@H](C)C[C@@H]2C)O1 (stereo not given in full)	70.5% (inactive)
O=C(Nc1ccc(Oc2cccc(F)c2)c(Cl)c1)c1cccnc1	40.9% (inactive)
CS(=O)(=O)Nc1cc(-c2ccc3ncnc(Nc4ccc5c(cnn5Cc5ccc(F)cc5)c4)c3c2)cnc1Cl	48.3% (inactive)
COC1=CC(c2ccc[nH]2)=N/C1=C\c1[nH]c(C)c(C)c1CCC(=O)OCc1ccccc1	-38.8% (active)
CC(C)(C)CC(C)(C)NC(=O)Nc1ncccc1OCc1ccccc1	98.5% (inactive)
Nc1nc2ccccc2c2c1S(=O)(=O)c1ccc(Cl)cc1C2=O	16.2% (inactive)
CCOC(=O)C/C(=N\Nc1cc(=O)[nH]c2ccc(Br)cc12)C(=O)OCC	106% (inactive)
COc1cc(-c2csc(NC(=O)c3ccc(N4CCOCC4)c(C(F)(F)F)c3)n2)cc(OC)c1OC	37% (inactive)
Oc1c(Br)cc(Br)c2ccc(Cn3cc(-c4ccc(C(F)(F)F)cc4)nn3)nc12	96.9% (inactive)
C#CCOc1ccc2ncnc(Nc3ccc(NC(=O)C=C)cc3)c2c1	-37.7% (active)
CCn1cc(C(=O)O)c(=O)c2cc(F)c(N3CCN(CC(=O)Nc4ccc(S(=O)(=O)Nc5nccc(C)n5)cc4)C(C)C3)c(F)c21 (stereo not given)	112% (inactive)
O=C(Nc1cccc(-c2ccc(N3CCOCC3)nn2)c1)Nc1cccc(C(F)(F)F)c1	92.1% (inactive)
CSc1nc2ncc([N+](=O)[O-])c(=O)n2[nH]1	108% (inactive)
COc1cc2ncnc(Nc3ccc(S(=O)(=O)Nc4cc(C)on4)cc3)c2cc1OCCCN1CCN(c2ccc(F)cc2)CC1	110% (inactive)
O=S(=O)(NCCNc1nccc(-c2c(-c3ccc(F)c(O)c3)nc3occn23)n1)c1ccc(Cl)cc1	109% (inactive)
Nc1ncnc2c1N=C(c1ccc(Br)cc1)CC(c1cccc(Nc3ccnc4cc(C(F)(F)F)ccc34)c1)N2 (stereo not given)	53.7% (inactive)
Nc1ncc(-c2ccc3ncnc(Nc4cccc(Cl)c4)c3c2)cn1	40.8% (inactive)
O=C(Nc1ccccc1)Nc1ncnc2c1ncn2-c1ccc(Cl)cc1	46.9% (inactive)
